# From PubChem
# Only some compounds are listed: those with a hit (about 4.7% of all), similar ones and a draw of the others.
# VHR inh abs = DUSP3 (human) phosphatase inhibition; recombinant VHR phosphatase, pNPP absorbance; inhibition, % at 13.3 µM; 290,000 tested, 0.52% active; in the data active = inhibition above about 50%
# Target sequence (P51452 whole entry, looked up): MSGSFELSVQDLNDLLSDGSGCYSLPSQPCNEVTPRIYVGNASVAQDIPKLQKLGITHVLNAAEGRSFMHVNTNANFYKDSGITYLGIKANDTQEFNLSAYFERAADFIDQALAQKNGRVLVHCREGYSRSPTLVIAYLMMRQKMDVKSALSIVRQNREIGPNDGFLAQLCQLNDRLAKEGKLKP
# RecA splice inh = blocks M. tuberculosis RecA intein splicing | P9WHJ3 | 290,000 tested, 0.75% active | AID 2221 | inhibition, % (concentration not given with the values) | cell-free RecA intein splicing, fluorescence; in the data active = inhibition above about 30%
# GDH-TPI inh = GDH-TPI coupled enzyme inhibition counter-screen; GDH-TPI coupled enzyme counterscreen, NADH absorbance; inhibition, % at 4.8 µM; 360,000 tested, 1.2% active; AID 588335
# SARS 3CLpro inh = SARS-CoV 3CLpro protease inhibition; P0C6X7; recombinant SARS-CoV 3CLpro, quenched FRET peptide cleavage; inhibition, % at 6 µM; 290,000 tested, 0.14% active; AID 1706; in the data active = inhibition above about 12%
# CCHFV vOTU inh = blocks the CCHF virus ovarian tumor domain protease; 370,000 tested, 0.55% active; inhibition, % at 11.5 µM; AID 651958; CCHFV vOTU protease, Pep-AMC fluorescence
# FBA Mtb inh = Mtb fructose-bisphosphate aldolase inhibition; P9WQA3; purified M. tuberculosis FBA, fluorescence read-out; inhibition, % at 1 µM; 360,000 tested, 2.3% active; AID 588726; in the data active = inhibition above about 27%
# Target sequence (P9WQA3 whole entry, looked up): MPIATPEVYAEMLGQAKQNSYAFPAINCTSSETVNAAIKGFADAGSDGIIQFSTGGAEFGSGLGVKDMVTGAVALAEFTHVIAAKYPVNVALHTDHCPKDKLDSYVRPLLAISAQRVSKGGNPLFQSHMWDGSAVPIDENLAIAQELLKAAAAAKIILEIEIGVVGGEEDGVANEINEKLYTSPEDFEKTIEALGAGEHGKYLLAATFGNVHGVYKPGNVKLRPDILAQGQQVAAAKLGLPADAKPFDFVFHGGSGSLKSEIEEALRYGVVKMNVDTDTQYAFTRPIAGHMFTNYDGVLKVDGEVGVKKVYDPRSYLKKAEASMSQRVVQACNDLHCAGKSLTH
# Numbers stand for hits; . = inactive; / = no result shown; + = active, no number. Rule as the data show it, unless noted: active = inhibition above about 30%; inactive = the rest.
SMILES,VHR inh abs,RecA splice inh,GDH-TPI inh,SARS 3CLpro inh,CCHFV vOTU inh,FBA Mtb inh
CSc1nnc(-c2cc3c(s2)-c2ccccc2CC3)o1,.,.,.,.,.,+
Cc1ccc(-n2nc(C)c3c2OC(N)=C(C#N)C3c2ccoc2)cc1 (stereo unspecified),.,71,.,.,.,.
O=c1c2ccccc2c(=O)n(Cc2ccccc2)n1Cc1ccccc1,.,.,.,.,.,.
Cc1ccc2c(c1)[nH]c1c(=O)n(CCN3CCCCC3)cnc12,.,.,.,.,.,.
COc1ccc(C2CC(c3ccccc3OC(C)=O)=NN2C(=O)/C=C/c2ccccc2)cc1OC (stereo unspecified),.,.,.,.,.,.
COc1cc(-c2nc3ccccc3s2)ccc1O,.,.,.,.,.,150.1
Cc1cc(C)n2nc(SC(C)C(=O)NC3CCCCC3C)nc2n1 (stereo unspecified),/,.,.,/,.,.
COc1cc(OC)cc(C(=O)NC2CC(C)(C)NC(C)(C)C2)c1,.,.,.,.,.,+
C/C(=N\Nc1ccc([N+](=O)[O-])cc1[N+](=O)[O-])c1cc2c(ccc3ccccc32)oc1=O,.,.,/,.,/,/
Cc1oc2c(C)c3oc(=O)c(CCC(=O)NCCCN4CCCC4=O)c(C)c3cc2c1C,.,.,.,.,.,.
COc1ccc(C(=O)NCCc2cn3ccc(C)cc3n2)cc1,.,.,.,.,.,.
CCOC(=O)[C@@]12CCC3=C1N(CCC3)C(=O)[C@H](CC(=O)N1CCCC1)C2,/,/,/,/,.,/
CC1(C)CC(=O)C=C(c2ccc3c(c2)OCO3)C1,/,.,32.8,/,.,.
O=C(CC1C(=O)NCCN1Cc1cccc(C(F)(F)F)c1)NC1CCCCCC1 (stereo unspecified),.,.,.,.,/,.
COc1ccc(-c2cc(=Nc3c(C)n(C)n(-c4ccccc4)c3=O)c3ccccc3o2)cc1,.,.,.,.,.,+
Cc1nn(-c2ccccc2)c2sc(C(=O)NCC3CCCO3)cc12 (stereo unspecified),/,/,/,/,.,/
Cc1ccc(C(=O)N2O[C@]34C=C[C@]25C[C@@H](O)CC[C@]5(C)C3CC[C@]2(C)[C@@H]([C@H](C)/C=C/[C@H](C)C(C)C)CC[C@H]24)cc1 (stereo partly specified),/,/,/,/,.,/
CCCCOCCCNC(=O)C[C@@H]1C(=O)N(CCc2ccc(Cl)cc2)C2=CCCC[C@]21C(=O)OCC,/,/,/,/,.,/
COCCn1c(=NC(=O)c2cccs2)sc2cc(NC(C)=O)ccc21,.,.,45,.,.,.
O=C(Nc1ccc2[nH]ncc2c1)c1ccccc1Cl,.,.,.,.,.,.
C=CCn1c(Cc2cccs2)nnc1SCC(=O)Nc1cccc2ccccc12,/,/,/,/,.,/
C=CCN1[C@@H](CC(C)C)COc2cc(N3CCSCC3)ccc2S1(=O)=O,/,/,/,/,.,/
COc1ccccc1C1C2=C(CC(C)(C)CC2=O)N(CC(=O)O)C2=C1C(=O)CC(C)(C)C2,.,.,.,.,.,.
O=C(O)CCC(=O)Nc1ccc(-c2nc3ccc(C(=O)c4ccccc4)cc3[nH]2)cc1,.,.,38,.,.,.
CS(=O)(=O)N(Cc1ccc(Cl)cc1)c1ccc(C(=O)N/N=C/c2cc3ccccc3nc2Cl)cc1,.,.,.,.,.,.
SMILES,VHR inh abs,RecA splice inh,GDH-TPI inh,SARS 3CLpro inh,CCHFV vOTU inh,FBA Mtb inh
COc1ccc(C)cc1S(=O)(=O)N1CCN(C(=O)c2ncoc2-c2ccc(F)cc2)CC1,53,.,.,.,.,.
C=CCOc1c2ccc(C(=O)NC3CCCc4ccccc43)cc2nn1C (stereo unspecified),.,.,.,.,.,.
CCOC(=O)c1c(S(=O)(=O)Nc2ccc(C)cn2)c(C)n(C)c1C,51,.,.,.,.,.
COc1cc(C(=O)NC2CCCc3ccccc32)cc(OC)c1C (stereo unspecified),.,.,.,.,.,.
Cc1c(CC(=O)NCC(C)C)c(=O)oc2cc3c(cc12)CCC(C)(C)O3,.,.,.,.,.,140
COc1ccc(-c2cc(C(F)(F)F)nc(SCC(=O)NCc3cnn(C)c3C)n2)cc1OC,.,.,.,.,.,.
O=c1[nH]cnc2nn(C3OC(CO)C(O)C3O)nc12 (stereo unspecified),/,/,/,/,.,/
COc1ccccc1NC1=C(Cl)C(=O)OC1OC(=O)c1ccco1 (stereo unspecified),.,41,.,.,.,.
COCCCn1c(=O)/c(=C\c2cccc(OC)c2OC)s/c1=C(/C#N)C(=O)Nc1ccc(C(=O)O)cc1,.,.,40,.,.,.
COc1cc(/C=C(/C(=O)c2cccs2)c2nc3ccccc3[nH]2)cc(OC)c1O,.,.,43,.,.,.
COCCCNC(=O)CSc1nnc(-c2ccncc2)n1-c1ccc(OC)cc1,/,/,/,/,.,/
Cc1ccc(-n2nnc3c(=O)n(Cc4cc(C)ccc4C)cnc32)cc1,52,.,.,.,.,.
O=C(Nc1cccc(/C=C/c2nc3ccccc3c(=O)[nH]2)c1)c1ccccc1Cl,.,.,49,.,.,.
Cc1cc(=O)oc2cc(NC(=O)CCC(=O)O)ccc12,.,.,.,.,.,196.8
Cc1ccc(SCC(=O)Nc2nnc(C(C)(C)C)s2)cc1,54.3,/,.,.,.,.
O=C(Nc1ccc(Br)cn1)c1ccc(Cl)s1,52.0,.,.,.,.,.
O=C1NN(c2ccc(Br)cc2)C(=O)/C1=C\c1ccc(O)cc1O,.,.,.,.,.,.
COc1ccc(-c2nc3ccccc3nc2-c2ccccc2)cc1OC,.,.,31,.,.,.
Cc1cc(OCC(=O)NC2CC(C)(C)NC(C)(C)C2)c2c(C)c(C)c(=O)oc2c1,.,.,.,.,.,131
CCN(CC)c1ccc(C=Nc2ccc(OC)c(S(=O)(=O)N3CCOCC3)c2)c(O)c1,/,/,32.3,/,.,.
CCN(C)C(=O)CN1C(=O)C2CCCCN2C(=O)c2ccccc21 (stereo unspecified),/,/,/,/,.,/
COc1ccc(-c2cc(=O)oc3cc(OCC(=O)NCC4CCC(C(=O)O)CC4)ccc23)cc1 (stereo unspecified),.,.,33,.,.,.
CCS(=O)(=O)Nc1ccc(-c2nc3cccnc3s2)cc1,.,.,.,.,.,+
O=C(Cc1cccc(C(F)(F)F)c1)N1CCCC1,.,.,.,.,.,.
Cc1ccc(S(=O)(=O)N2CCOCC2)cc1C(=O)NCCN1C(=O)S/C(=C\c2ccccc2Cl)C1=O,.,.,.,.,.,.
SMILES,VHR inh abs,RecA splice inh,GDH-TPI inh,SARS 3CLpro inh,CCHFV vOTU inh,FBA Mtb inh
O=C(CSCc1cc(=O)n2nc(C3CC3)sc2n1)Nc1ccc(F)cc1,.,.,.,.,.,.
C=CS(=O)(=O)c1c2cc(OC)ccc2nc2ccc(OC)cc12,/,/,.,/,.,38
Cc1nc(CC(=O)c2c(C)cc(O)cc2O)cs1,.,.,37,.,.,.
CC(=O)Nc1cccc(-c2nc3ccc(NC(C)=O)cc3[nH]2)c1,.,.,.,.,.,+
CC(=O)Nc1cc(-c2ccc(C(=O)N3CCOCC3)cc2)cn2c(-c3ccc(F)c(Cl)c3)cnc12,/,/,.,/,.,.
CCN(Cc1ccccc1)c1ccc(/C=N/N=C(N)N)cc1,.,.,.,.,.,.
O=C(N/N=C/c1ccc(-c2cccc(C(F)(F)F)c2)o1)c1ccccc1Br,.,.,54.2,.,.,.
COc1ccc(Cl)cc1Nc1cc(C)nc2ccccc12,/,.,.,/,.,.
